# Experimental data from ChEMBL document CHEMBL3988442, “University of Dundee, Small-Polar-MMV Screening Library” (2021).
# For some assays here: Results with a measured potency or affinity are listed apart.
# Experiments:
# Parameters in all cases: scale not given: direction of the effect not stated beside the values
# [1] = biological target: Protein translocase subunit SecA (Escherichia coli (strain K12)) (UniProt P10408); experiment: Assay to Identify E. coli SecA ATPase Inhibitors; assay type: functional; conditions: 30 µM
# [2] = biological target: T1, Ubiquitin-activating enzyme e1, putative (Leishmania donovani (strain BPK282A1)) (UniProt E9BSI1); experiment: Leishmania donovani Ubiquitin Activating Enzyme (LdE1); assay type: functional; conditions: 30 µM
# T1 sequence (whole entry): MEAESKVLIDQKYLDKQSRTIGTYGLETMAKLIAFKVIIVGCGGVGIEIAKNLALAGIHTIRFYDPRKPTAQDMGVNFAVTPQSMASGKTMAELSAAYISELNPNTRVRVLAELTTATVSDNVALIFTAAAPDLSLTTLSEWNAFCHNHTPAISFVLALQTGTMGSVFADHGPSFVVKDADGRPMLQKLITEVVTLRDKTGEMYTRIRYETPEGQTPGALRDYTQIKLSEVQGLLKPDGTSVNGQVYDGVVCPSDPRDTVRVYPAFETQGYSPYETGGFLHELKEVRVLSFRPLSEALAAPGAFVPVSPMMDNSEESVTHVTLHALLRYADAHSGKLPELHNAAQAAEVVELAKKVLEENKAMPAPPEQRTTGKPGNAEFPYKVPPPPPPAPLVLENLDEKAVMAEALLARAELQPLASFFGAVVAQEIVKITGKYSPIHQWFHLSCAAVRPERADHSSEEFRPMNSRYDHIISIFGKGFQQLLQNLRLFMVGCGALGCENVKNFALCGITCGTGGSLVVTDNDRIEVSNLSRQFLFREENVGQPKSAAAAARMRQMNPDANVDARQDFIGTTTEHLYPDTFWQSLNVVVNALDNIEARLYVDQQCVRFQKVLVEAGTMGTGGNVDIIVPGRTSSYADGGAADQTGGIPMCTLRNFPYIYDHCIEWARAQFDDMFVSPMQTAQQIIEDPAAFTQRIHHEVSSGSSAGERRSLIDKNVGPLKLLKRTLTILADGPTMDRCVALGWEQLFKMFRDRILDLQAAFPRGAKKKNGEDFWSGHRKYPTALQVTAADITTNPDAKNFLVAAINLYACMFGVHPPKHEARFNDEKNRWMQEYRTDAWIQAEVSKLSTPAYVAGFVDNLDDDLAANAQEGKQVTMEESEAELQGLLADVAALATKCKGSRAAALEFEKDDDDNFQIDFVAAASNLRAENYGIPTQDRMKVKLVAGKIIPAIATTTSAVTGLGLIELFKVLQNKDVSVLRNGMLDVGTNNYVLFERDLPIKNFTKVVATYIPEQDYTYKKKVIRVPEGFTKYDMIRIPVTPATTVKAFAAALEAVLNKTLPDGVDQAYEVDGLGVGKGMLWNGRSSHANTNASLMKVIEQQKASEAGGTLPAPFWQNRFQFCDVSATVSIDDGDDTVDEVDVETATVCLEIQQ
# [3] = biological target: AMP-activated protein kinase, AMPK (Homo sapiens) (UniProt P54646+O43741+P54619+Q9UGJ0+Q9Y478+Q13131+Q9UGI9); experiment: AMP-dependent Kinase enzyme assay. An in vitro enzyme assay that detects ADP turnover that is directly proportional to AMPK activity. This uses naive AMPK that is activated during the assay with MK-8722; assay type: functional; conditions: 30 µM
# [4] = biological target: Sialic acid-binding Ig-like lectin 9 (Homo sapiens) (UniProt Q9Y336); experiment: Hs-Siglec9 ALPHAscreen SOP 20170721; conditions: 10 µM
# Trypanosoma cruzi = experiment: Trypanosoma cruzi phosphomannomutase and mannose-1-phosphate guanylyltransferase assay; assay type: functional; conditions: 10 µM
# [5] = biological target: T2, Arginase-2, mitochondrial (Homo sapiens) (UniProt P78540); experiment: in vitro enzyme assay to detect the production of urea directly proportional to the activity of Arginase II; assay type: functional; conditions: 33.3 µM; further: in the data most compounds retested in dose-response had high values
# T2 sequence (whole entry): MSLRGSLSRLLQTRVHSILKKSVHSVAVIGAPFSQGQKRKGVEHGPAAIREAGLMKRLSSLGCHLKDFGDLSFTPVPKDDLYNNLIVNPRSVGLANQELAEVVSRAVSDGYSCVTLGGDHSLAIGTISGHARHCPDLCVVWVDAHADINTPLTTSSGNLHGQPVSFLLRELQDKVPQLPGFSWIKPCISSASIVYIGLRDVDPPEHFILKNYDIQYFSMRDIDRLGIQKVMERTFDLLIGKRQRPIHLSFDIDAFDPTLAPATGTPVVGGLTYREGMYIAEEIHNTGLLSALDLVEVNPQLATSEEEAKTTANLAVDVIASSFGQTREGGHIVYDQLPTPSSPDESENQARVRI
# [6] = biological target: T3, Proteasome subunit beta (Trypanosoma cruzi) (UniProt O96673); experiment: Trypanosoma cruzi proteasome chymotrypsin-like activity (TcProtChymo) assay.; further: in the data most compounds retested in dose-response had high values; assay type: functional; conditions: 9.37 µM
# T3 sequence (whole entry): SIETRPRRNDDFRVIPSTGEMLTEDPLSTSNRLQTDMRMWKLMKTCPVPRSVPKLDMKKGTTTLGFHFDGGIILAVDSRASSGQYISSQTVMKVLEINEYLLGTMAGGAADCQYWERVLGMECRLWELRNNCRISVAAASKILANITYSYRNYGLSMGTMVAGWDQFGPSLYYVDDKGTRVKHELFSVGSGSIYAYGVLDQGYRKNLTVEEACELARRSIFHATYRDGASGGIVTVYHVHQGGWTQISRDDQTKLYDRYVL
# Homo sapiens = species on record: Homo sapiens; experiment: To identify inhibition of the IFN signalling (Jak-Stat) pathway via expression of an eGFP reporter gene under the control of an IFN-stimulated response element (ISRE) containing MxA promoter.; assay type: functional; conditions: 30 µM
# [7] = biological target: T4, Tyrosyl-tRNA synthetase, putative (Trypanosoma cruzi (strain CL Brener)) (UniProt Q4DSP6); experiment: Trypanosoma cruzi tyrosyl tRNA synthetase (TcYRS) _High Tyrosine SOP; assay type: functional; conditions: 30 µM; further: in the data most compounds retested in dose-response had high values
# T4 sequence (whole entry): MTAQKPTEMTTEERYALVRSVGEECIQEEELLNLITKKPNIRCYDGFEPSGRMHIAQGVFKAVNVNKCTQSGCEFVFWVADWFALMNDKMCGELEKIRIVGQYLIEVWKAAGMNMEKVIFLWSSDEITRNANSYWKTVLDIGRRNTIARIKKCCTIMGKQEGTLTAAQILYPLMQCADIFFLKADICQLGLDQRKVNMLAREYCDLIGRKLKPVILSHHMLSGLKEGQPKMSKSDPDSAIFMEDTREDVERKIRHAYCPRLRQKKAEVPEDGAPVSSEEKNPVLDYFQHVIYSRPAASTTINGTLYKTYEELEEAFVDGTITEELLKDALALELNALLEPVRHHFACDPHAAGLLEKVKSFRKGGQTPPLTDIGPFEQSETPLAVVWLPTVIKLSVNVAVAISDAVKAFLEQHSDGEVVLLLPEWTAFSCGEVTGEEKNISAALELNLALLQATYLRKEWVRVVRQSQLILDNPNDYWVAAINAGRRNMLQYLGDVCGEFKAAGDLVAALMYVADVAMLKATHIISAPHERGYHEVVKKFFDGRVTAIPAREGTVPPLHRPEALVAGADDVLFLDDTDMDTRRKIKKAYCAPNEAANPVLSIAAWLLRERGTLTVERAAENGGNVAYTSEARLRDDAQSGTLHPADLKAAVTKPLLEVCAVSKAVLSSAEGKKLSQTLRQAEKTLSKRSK
# [8] = biological target: T4, Tyrosyl-tRNA synthetase, putative (Trypanosoma cruzi (strain CL Brener)); experiment: Trypanosoma cruzi tyrosyl tRNA synthetase (TcYRS) SOP; assay type: functional; conditions: 30 µM
# [9] = biological target: Chromo domain-containing protein 1 (Saccharomyces cerevisiae (strain ATCC 204508 / S288c) (Baker's yeast)) (UniProt P32657); experiment: ScCHD-1 Enzyme Inhibition Assay; assay type: functional; conditions: 30 µM; further: in the data most compounds retested in dose-response had high values
# Chromo domain-containing protein 1 (Saccharomyces cerevisiae (strain ATCC 204508 / S288c) (Baker's yeast)), sequence (P32657 whole entry, the tested form may be a part): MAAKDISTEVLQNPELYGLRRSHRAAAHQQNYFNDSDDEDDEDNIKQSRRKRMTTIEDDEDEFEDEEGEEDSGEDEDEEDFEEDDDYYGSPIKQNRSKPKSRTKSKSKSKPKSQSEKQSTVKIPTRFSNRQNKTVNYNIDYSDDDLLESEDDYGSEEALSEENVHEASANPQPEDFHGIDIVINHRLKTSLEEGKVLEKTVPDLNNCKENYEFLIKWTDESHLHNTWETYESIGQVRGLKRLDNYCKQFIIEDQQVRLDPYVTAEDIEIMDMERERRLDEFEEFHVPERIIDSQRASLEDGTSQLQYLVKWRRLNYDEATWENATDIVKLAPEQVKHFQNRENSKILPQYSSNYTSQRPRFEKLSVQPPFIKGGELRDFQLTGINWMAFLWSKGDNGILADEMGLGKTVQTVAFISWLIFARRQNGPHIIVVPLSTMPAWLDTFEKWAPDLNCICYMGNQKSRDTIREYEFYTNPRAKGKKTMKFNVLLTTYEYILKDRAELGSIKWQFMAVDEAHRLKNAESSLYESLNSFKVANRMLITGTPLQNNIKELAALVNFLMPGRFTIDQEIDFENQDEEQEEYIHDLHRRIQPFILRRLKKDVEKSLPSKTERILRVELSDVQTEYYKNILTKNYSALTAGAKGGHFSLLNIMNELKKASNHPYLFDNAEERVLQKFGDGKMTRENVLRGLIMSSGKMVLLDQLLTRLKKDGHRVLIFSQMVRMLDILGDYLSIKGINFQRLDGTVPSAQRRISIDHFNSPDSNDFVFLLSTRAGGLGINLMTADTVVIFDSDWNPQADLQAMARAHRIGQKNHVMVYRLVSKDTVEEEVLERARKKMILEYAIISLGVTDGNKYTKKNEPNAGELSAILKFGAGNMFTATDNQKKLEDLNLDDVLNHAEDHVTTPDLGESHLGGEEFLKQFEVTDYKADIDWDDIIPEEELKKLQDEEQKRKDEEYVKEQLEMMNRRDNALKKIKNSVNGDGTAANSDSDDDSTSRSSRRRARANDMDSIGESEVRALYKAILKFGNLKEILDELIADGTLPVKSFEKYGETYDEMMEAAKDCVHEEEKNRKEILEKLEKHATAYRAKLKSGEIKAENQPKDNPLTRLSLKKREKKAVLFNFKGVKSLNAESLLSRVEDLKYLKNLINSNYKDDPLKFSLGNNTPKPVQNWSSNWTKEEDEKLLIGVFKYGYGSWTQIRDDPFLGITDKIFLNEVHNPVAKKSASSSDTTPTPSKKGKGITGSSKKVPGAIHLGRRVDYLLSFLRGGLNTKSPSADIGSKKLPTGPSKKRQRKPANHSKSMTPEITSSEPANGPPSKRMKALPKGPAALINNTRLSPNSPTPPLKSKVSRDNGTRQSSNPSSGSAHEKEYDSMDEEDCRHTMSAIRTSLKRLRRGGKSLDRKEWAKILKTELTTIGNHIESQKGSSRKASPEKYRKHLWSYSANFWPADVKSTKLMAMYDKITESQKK
# Sialic acid-binding Ig-like lectin 9 (Homo sapiens), sequence (Q9Y336 whole entry): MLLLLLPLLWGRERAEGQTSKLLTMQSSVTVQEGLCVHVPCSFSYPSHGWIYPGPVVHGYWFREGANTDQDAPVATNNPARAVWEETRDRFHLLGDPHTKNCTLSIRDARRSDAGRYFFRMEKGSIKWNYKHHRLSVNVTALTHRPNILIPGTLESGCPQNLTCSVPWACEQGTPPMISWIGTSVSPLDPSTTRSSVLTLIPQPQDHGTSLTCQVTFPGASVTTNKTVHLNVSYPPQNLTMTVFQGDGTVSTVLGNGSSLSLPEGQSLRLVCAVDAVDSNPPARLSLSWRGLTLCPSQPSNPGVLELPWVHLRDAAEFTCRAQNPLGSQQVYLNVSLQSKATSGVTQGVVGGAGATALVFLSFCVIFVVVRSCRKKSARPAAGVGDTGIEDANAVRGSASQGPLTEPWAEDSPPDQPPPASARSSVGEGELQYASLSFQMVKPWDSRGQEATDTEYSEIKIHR
# Protein translocase subunit SecA (Escherichia coli (strain K12)), sequence (P10408 whole entry): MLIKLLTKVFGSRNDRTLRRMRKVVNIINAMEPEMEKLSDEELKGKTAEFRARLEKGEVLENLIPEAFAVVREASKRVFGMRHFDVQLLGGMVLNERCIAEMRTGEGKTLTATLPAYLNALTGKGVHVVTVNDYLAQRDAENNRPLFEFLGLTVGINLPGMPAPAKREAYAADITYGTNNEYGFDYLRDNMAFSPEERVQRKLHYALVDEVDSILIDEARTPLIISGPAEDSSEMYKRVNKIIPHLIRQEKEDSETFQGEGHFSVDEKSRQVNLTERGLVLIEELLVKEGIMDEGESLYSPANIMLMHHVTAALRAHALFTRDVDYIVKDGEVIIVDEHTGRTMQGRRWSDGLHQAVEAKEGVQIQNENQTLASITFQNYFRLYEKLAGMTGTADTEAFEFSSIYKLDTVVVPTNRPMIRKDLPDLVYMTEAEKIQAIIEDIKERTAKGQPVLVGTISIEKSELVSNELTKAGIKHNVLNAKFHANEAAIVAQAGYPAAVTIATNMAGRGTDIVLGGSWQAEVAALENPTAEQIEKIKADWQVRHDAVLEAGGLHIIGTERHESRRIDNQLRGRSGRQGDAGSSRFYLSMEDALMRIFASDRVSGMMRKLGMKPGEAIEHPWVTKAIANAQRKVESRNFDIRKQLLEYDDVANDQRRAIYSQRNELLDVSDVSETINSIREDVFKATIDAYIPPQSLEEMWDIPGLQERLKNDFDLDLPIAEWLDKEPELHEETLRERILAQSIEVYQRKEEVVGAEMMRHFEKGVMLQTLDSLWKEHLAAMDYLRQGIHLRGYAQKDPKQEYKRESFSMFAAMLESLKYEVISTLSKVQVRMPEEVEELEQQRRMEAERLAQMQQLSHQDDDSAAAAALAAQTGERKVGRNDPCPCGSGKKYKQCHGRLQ
Compound,Percent Effect [1],Percent Effect [2],Percent Effect [3],Percent Effect [4],Percent Effect (Trypanosoma cruzi),Percent Effect [5],Percent Effect [6],Percent Effect (Homo sapiens),Percent Effect [7],Percent Effect [8],Percent Effect [9]
Cn1c(CC2CCS(=O)(=O)C2)nnc1SCCOc1cccc(Cl)c1 (configuration not stated),-2.94%,10.8%,-5.55%,20.9%,4.99%,3.23%,14.8%,-7.24%,4.3%,16.1%,-10.4%
O=C1[C@H]2CC[C@H](CN(C3CSCCSC3)C2)N1Cc1cscn1,-0.514%,2.74%,6.23%,4.75%,-8.53%,-1.2%,18.4%,8.4%,8.33%,16.1%,1.67%
O=C(C1CC=CC1)N1CCc2c(COCc3ccncc3)cncc2C1,0.346%,5.48%,3.39%,12.2%,0.198%,-1.2%,29.9%,-4.59%,11.5%,11.1%,-4.36%
Cc1nc2ccnn2c(C)c1CCC(=O)N1CCN(C2CC2)CC1,-4.83%,18.4%,9.42%,-13.6%,-7.38%,0.719%,10.9%,7.93%,4.43%,13.6%,-7.28%
CC(C)Nc1nc(N2CCCC2)nc2c1CN(C(C)C)CC2,1.43%,-2.67%,-5.03%,21.2%,4.63%,-29.6%,14.7%,-15.2%,5.21%,-2.5%,-5.55%
CCc1noc(CN(C)Cc2ccc(N3CCCCC3)cc2)n1,-2.48%,2.6%,0.261%,13%,3.83%,15.2%,13.5%,5.54%,-6.45%,-8.64%,-6.82%
O=C(CCCOc1ccc(F)cc1F)N1CCCC1Cn1cccn1 (configuration not stated),-7.68%,15.8%,-5.85%,17.7%,4.01%,1.8%,8.38%,9.96%,5.42%,16.1%,-6.65%
CCOC[C@@H]1CCC[C@@]12CN(Cc1nccs1)CCO2,0.173%,16%,-1.62%,-5.32%,0.787%,3.5%,17.4%,10.8%,7.45%,19.2%,-7.27%
CCc1ncc2c(n1)CN(Cc1nc(-c3ccccn3)no1)CC2,-8.41%,15.8%,-29.3%,15.4%,11.7%,1.44%,2.79%,-20.6%,15.3%,25.9%,-10.3%
CNC(=O)[C@@]12CCC3(CCN(C(C)=O)CC3)[C@@H]1CN(S(C)(=O)=O)C2,-4.16%,8.11%,-2.4%,-2.81%,-4.01%,4.22%,-0.0858%,1.1%,5.38%,6.17%,-3.18%
Cc1noc(C)c1C(=O)N(C)Cc1nc(-c2ccccn2)no1,-7.17%,2.67%,-0.593%,19%,2.43%,4.69%,4.53%,-1.43%,4.92%,11.1%,-3.45%
COc1cc(N2C[C@@H]3COC[C@]3(COc3cccnc3)C2)ncn1,-4.12%,16.2%,3.02%,-8.65%,5.38%,-2.87%,18.4%,21.1%,2.16%,12.8%,-1.83%
Cc1nc(C)n(C2CCCN(C(=O)CCc3ccncc3)C2)n1 (configuration not stated),-5.25%,16.2%,0.169%,8.78%,2.34%,4.17%,6.34%,0.916%,12.9%,11%,-8.81%
CNC(=O)[C@H]1CO[C@H]2CCN(Cc3ccc4ccccc4n3)C[C@H]2C1,-4.79%,8.11%,7.95%,-3.25%,-3.62%,9.87%,18.8%,-14.1%,2.16%,15.4%,1.01%
Cc1ccccc1C(=O)NCc1ccc(N2CCNC(=O)C2)cc1,1.43%,5.41%,-9.32%,6.76%,1.16%,-14.8%,14.3%,-13.4%,15.3%,17.1%,-3.63%
Cc1ccc(C(=O)N2CCC3(CC2)CC(c2ccccc2)C(=O)N3)cn1 (configuration not stated),0.117%,18.7%,-5.79%,-1.61%,1.93%,-48.9%,18.1%,4.12%,1.04%,27.5%,-17.9%
COCc1nc2cc(NCc3ccc(C)o3)ccc2o1,-4.96%,13.5%,-42.7%,8.51%,6.05%,37.1%,14.3%,-1.74%,13.9%,15.8%,-2.51%
c1ccc(-c2nc(CN3CCCC(Cn4cncn4)C3)no2)cc1 (configuration not stated),-5.26%,-3.8%,7.69%,-3.34%,-3.59%,5.38%,4.8%,0.0835%,2.08%,7.59%,-9.44%
CS(=O)(=O)N1C[C@@H]2CC[C@H](C1)N(Cc1cscn1)C2=O,-4.04%,11%,-5.85%,7.01%,6.35%,-4.39%,9.85%,3.89%,6.25%,18.5%,-6.64%
CN(C)c1cc(C(=O)NCCc2nnc(-c3ccco3)[nH]2)ccn1,-2.63%,2.63%,0.765%,-1.33%,-2.63%,-4.73%,5.46%,0.0854%,4.25%,10.4%,-3.29%
Cc1ncc2c(n1)CCCC2NC(=O)c1ccncc1 (configuration not stated),-8.52%,2.6%,-3.85%,1.2%,-1.87%,-1.38%,3.16%,0.503%,1.07%,-3.7%,-0.226%
COc1cc(CNC(=O)Nc2cc(C(F)(F)F)c[nH]c2=O)ccn1,-3.54%,13.2%,2.48%,10.4%,1.13%,-3.06%,12.7%,7.49%,0.49%,12.2%,-11.3%
